Results filed as inconclusive are left out. Entries that show only a call come without a potency. Calls of active or inactive are those of the source. Unless noted, the call rests on the fitted dose curve; in most records, active means well fitted curve in the direction sought with a large enough effect in the repeat runs; inconclusive means weak or mixed curves; inactive means no such curve, though single readings can be large; an effect the other way counts as inactive or inconclusive.
How the values were obtained:
[1] = Caspase-3/7 induction in HepG2 cells by small molecules, qHTS assay (AID 1346978); further: nearly all actives have a fitted effect of over 15% in size
Outline: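 Caspase-3/7 induction was measured by Caspase-Glo 3/7 luminescence (30 min, room temperature) after a 17 hr compound exposure of wild-type HepG2 cells seeded at 2,000 per well and pre-incubated 5 hr.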

[2] = Caspase-3/7 induction in HepG2 cells by small molecules, qHTS cell viability counter screen (AID 1346981); further: nearly all actives have a fitted effect of over 30% in size; further: potency means the concentration at half of the fitted maximal effect
Outline: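 CellTiter-Fluor fluorescence measured viability in the same wells used for Caspase-Glo 3/7. HepG2 (wild type) at 2,000 cells/well were pre-incubated 5 hr, dosed, and given reagent at 16 hr, with 1 hr further at 37C.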

[3] = molecular target: Nuclear receptor subfamily 1 group I member 2 (Homo sapiens) (UniProt O75469); assay: Human pregnane X receptor (PXR) small molecule agonists, qHTS assay (AID 1346982); further: nearly all actives have a fitted effect of over 35% in size; further: potency means the concentration at half of the fitted maximal effect
Nuclear receptor subfamily 1 group I member 2 (Homo sapiens), sequence (O75469 whole entry, looked up): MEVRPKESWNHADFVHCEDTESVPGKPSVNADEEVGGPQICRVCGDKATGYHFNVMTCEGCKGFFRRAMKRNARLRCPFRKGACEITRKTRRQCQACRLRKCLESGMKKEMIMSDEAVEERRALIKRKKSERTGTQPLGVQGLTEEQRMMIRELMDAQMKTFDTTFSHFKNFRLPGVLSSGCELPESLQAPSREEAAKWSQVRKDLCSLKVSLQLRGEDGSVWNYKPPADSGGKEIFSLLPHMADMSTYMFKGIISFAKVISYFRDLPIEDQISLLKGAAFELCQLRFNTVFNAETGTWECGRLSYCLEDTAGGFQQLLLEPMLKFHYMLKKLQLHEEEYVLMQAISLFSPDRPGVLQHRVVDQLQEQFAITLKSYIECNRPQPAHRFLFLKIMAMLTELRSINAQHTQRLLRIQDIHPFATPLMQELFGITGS
Outline: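 Agonist mode: luminescence from ONE-Glo after 24 h compound exposure at 37C in HepG2 cells carrying hPXR-responsive CYP3A4 luciferase, plated in charcoal-stripped serum medium 5 h beforehand.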

[4] = molecular target: Acetylcholinesterase (Homo sapiens) (UniProt P22303); assay: Acetylcholinesterase (AChE) small molecule antagonists: colormetric cell-based qHTS assay (AID 1347395; calls by dose curve; further: nearly all actives have a fitted effect of over 30% in size; further: potency means the concentration at half of the fitted maximal effect)
Acetylcholinesterase (Homo sapiens), sequence (P22303 whole entry, looked up): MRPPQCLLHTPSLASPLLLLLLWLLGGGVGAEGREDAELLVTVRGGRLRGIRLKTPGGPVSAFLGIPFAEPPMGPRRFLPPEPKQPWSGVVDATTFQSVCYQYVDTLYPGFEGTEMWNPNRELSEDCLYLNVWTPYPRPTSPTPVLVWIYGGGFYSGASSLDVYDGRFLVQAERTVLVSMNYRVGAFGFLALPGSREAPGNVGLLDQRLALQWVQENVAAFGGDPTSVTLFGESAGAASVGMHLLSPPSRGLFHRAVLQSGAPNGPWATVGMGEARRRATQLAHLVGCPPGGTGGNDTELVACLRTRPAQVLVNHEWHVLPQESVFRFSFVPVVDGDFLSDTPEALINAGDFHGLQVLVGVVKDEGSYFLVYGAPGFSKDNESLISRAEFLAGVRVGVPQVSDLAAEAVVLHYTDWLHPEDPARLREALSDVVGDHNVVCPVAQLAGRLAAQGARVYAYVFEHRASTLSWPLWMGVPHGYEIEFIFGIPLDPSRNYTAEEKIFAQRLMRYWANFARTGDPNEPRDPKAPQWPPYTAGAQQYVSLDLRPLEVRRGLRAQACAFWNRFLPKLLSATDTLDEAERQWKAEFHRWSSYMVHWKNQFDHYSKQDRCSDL
Outline: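 After overnight attachment at 37 C, SH-SY5Y cells get 30 min compound exposure; detection cocktail (acetylthiocholine, DTNB) then incubates 90 min at 37 C, and absorbance reflects AChE-generated thiocholine.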

[5] = molecular target: Acetylcholinesterase (Homo sapiens) (UniProt P22303); assay: Acetylcholinesterase (AChE) small molecule antagonists: fluorescence cell-based qHTS assay (AID 1347398; calls by dose curve; further: nearly all actives have a fitted effect of over 50% in size; further: potency means the concentration at half of the fitted maximal effect); details: Potency: AChE activity
Outline: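 Cellular AChE activity read as thiocholine from acetylthiocholine hydrolysis, detected by Thiolite Green fluorescence at 490/520 nm after 40 min at room temperature. Compounds were pre-incubated 30 min at 37 C on adherent SH-SY5Y cells.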

[6] = molecular target: Cytochrome P450 2D6 (Homo sapiens) (UniProt P10635); assay: Cytochrome P450 Family 2 Subfamily D Member 6 (CYP2D6) small molecule antagonists: luciferase reporter qHTS assay (AID 1671196); further: nearly all actives have a fitted effect of over 50% in size; further: potency means the concentration at half of the fitted maximal effect
Cytochrome P450 2D6 (Homo sapiens), sequence (P10635 whole entry, looked up): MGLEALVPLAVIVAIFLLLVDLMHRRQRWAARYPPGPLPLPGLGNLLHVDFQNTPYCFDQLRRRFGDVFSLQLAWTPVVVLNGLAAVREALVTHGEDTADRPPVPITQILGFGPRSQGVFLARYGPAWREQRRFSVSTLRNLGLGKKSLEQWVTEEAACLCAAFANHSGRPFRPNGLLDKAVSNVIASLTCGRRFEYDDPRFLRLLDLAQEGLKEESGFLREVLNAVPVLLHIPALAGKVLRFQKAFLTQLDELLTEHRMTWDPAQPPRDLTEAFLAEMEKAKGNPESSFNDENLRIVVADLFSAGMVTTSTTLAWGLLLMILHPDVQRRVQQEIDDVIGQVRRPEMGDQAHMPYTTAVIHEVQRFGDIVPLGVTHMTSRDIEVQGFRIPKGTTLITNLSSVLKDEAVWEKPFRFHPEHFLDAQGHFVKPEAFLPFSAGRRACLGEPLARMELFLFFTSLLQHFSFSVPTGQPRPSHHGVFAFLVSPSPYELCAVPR
Outline: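 CYP2D6 activity was followed as luminescence from its luciferin product after a 1 h NADPH-driven reaction at room temperature. Enzyme-substrate mix and compound were pre-incubated for 10 min, and the signal was read 20 min after adding detection reagent.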

[7] = molecular target: Cytochrome P450 2C19 (Homo sapiens) (UniProt P33261); assay: Cytochrome P450 Family 2 Subfamily C Member 19 (CYP2C19) small molecule antagonists: luciferase reporter qHTS assay (AID 1671197); further: nearly all actives have a fitted effect of over 65% in size; further: potency means the concentration at half of the fitted maximal effect
Cytochrome P450 2C19 (Homo sapiens), sequence (P33261 whole entry, looked up): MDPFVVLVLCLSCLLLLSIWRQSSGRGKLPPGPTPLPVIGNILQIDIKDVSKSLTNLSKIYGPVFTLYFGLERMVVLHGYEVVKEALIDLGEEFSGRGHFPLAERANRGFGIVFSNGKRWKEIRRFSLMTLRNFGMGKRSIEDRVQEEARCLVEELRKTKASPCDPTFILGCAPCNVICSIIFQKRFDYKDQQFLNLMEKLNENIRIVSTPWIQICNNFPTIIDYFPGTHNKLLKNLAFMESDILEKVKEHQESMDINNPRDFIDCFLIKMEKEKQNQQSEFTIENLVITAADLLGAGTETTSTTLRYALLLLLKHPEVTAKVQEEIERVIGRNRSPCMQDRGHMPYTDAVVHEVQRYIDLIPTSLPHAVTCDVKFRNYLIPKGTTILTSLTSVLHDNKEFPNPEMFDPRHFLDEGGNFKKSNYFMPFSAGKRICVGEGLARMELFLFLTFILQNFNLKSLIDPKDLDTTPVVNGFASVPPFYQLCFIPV
Outline: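 Relative luminescence units recorded 20 min after the detection reagent stopped a 1 h, 37C CYP2C19 reaction on proluciferin substrate, which was started by NADPH regeneration following 10 min room-temperature compound preincubation; ketoconazole positive control.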

[8] = molecular target: Cytochrome P450 2C9 (Homo sapiens) (UniProt P11712); assay: Cytochrome P450 Family 2 Subfamily C Member 9 (CYP2C9) small molecule antagonists: luciferase reporter qHTS assay (AID 1671198); further: nearly all actives have a fitted effect of over 50% in size; further: potency means the concentration at half of the fitted maximal effect
Cytochrome P450 2C9 (Homo sapiens), sequence (P11712 whole entry, looked up): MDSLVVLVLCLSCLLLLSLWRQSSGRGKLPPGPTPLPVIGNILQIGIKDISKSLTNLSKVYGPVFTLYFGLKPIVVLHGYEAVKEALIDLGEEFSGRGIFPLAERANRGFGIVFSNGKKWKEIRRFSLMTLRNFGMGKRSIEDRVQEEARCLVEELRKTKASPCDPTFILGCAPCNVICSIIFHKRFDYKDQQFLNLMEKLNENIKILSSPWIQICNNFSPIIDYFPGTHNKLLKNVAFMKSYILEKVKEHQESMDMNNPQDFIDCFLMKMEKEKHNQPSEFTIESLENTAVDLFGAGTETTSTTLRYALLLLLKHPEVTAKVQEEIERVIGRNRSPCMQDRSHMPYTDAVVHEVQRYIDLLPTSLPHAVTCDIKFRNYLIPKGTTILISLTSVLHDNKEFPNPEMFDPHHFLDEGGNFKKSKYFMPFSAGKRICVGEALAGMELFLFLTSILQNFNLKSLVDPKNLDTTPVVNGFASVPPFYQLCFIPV
Outline: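 Enzyme-substrate mix preincubated with compound 10 min at room temperature; reaction started with NADPH regeneration solution, 1 h 37C. Luminescent luciferin product read after 20 min detection reagent.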

[9] = molecular target: Cytochrome P450 1A2 (Homo sapiens) (UniProt P05177); assay: Cytochrome P450 Family 1 Subfamily A Member 2 (CYP1A2) small molecule antagonists: luciferase reporter qHTS assay (AID 1671199); further: nearly all actives have a fitted effect of over 50% in size; further: potency means the concentration at half of the fitted maximal effect
Cytochrome P450 1A2 (Homo sapiens), sequence (P05177 whole entry, looked up): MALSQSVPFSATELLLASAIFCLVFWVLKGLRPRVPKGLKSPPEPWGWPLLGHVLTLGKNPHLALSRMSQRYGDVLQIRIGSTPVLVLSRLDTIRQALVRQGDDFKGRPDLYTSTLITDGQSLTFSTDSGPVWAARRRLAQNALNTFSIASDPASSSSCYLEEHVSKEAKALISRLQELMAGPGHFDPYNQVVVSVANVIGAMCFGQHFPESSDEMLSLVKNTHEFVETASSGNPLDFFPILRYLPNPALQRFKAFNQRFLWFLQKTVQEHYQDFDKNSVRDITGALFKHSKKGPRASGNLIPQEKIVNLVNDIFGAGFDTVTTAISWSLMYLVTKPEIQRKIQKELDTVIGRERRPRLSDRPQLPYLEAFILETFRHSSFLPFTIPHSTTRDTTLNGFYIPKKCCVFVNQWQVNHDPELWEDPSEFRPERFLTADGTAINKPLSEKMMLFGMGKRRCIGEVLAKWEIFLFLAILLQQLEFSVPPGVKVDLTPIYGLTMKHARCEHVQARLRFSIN
Outline: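 Luminescence from luciferin formed by CYP1A2 from a proluciferin substrate, read 20 min after detection reagent. Compound was pre-incubated 10 min with enzyme-substrate, and reaction started with NADPH regeneration solution for 1 h at room temperature; furafylline control.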

[10] = molecular target: Voltage-gated inwardly rectifying potassium channel KCNH2 (Homo sapiens) (UniProt Q12809); assay: Human Ether-a-go-go-Related Gene (hERG) channel small molecule antagonists: fluorescence cell-based qHTS assay (AID 1671200); further: nearly all actives have a fitted effect of over 50% in size; further: potency means the concentration at half of the fitted maximal effect
Voltage-gated inwardly rectifying potassium channel KCNH2 (Homo sapiens), sequence (Q12809 whole entry, looked up): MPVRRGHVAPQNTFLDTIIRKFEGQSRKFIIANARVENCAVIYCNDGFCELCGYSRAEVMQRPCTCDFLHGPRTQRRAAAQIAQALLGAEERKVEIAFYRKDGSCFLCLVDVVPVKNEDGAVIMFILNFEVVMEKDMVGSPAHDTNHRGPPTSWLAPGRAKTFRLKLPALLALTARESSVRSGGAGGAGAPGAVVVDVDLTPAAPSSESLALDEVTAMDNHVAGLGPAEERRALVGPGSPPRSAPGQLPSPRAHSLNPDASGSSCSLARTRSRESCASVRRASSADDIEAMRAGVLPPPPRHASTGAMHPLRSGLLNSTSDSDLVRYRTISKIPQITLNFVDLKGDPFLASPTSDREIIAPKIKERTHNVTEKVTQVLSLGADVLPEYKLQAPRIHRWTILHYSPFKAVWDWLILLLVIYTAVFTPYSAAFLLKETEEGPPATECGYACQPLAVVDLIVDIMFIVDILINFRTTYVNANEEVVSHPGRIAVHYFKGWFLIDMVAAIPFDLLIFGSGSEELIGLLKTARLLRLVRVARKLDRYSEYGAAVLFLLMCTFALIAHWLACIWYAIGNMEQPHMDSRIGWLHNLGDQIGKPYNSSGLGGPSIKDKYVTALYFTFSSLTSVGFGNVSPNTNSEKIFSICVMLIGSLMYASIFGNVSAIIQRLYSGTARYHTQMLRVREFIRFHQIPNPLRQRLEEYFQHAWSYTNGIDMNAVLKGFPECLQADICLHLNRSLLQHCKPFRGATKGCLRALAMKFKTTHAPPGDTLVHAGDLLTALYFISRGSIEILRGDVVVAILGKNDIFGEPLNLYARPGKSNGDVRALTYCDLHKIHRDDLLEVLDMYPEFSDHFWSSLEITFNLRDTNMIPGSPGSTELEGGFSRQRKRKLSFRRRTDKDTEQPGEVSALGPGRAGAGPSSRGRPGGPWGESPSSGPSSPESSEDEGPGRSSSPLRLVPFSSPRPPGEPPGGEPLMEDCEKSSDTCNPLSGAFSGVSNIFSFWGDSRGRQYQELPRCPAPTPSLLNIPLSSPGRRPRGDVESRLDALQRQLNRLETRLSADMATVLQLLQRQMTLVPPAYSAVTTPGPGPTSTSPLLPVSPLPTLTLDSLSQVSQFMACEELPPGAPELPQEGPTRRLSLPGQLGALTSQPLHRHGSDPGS
Outline: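 In this thallium-flux screen, overnight-cultured U2OS cells bearing the channel are dye-loaded in darkness for an hour, rested 10 min at room temperature, and then monitored kinetically at 480/540 nm for two minutes post-stimulus.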

[11] = Caspase-3/7 induction in CHO-K1 cells by small molecules, qHTS cell viability counter screen (AID 1346979); further: nearly all actives have a fitted effect of over 35% in size; further: potency means the concentration at half of the fitted maximal effect
Outline: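 Following a 5hr settling period, CHO-K1 cells at 1,500 per well received DMSO-dissolved compounds. Cell viability was quantified 16hr later by CellTiter-Fluor fluorescence, measured after 1hr with reagent at 37C.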

[12] = Caspase-3/7 induction in CHO-K1 cells by small molecules, qHTS assay (AID 1346980); further: nearly all actives have a fitted effect of over 15% in size
Outline: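 Luminescent Caspase-Glo 3/7 read (30min, room temperature) quantified apoptosis induction. Cells were wild-type CHO-K1, treated with compound for 17hr at 37 C and 5% CO2.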

[13] = molecular target: Nuclear receptor subfamily 1 group I member 2 (Homo sapiens) (UniProt O75469); assay: CYP3A4 induction through human pregnane X receptor (PXR) by small molecules, qHTS assay (AID 1346984); further: nearly all actives have a fitted effect of over 40% in size; further: potency means the concentration at half of the fitted maximal effect
Outline: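 Read-out is luminescence after One-Glo addition, following a 3 hr, 37C incubation with Luciferin-IPA CYP3A4 substrate (3uM final). Before that, compounds were on DPX-2 cells (HepG2 co-transfected with PXR element plus CYP3A4-promoter luciferase) for 24 hr at 37C.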

[14] = molecular target: Nuclear receptor subfamily 1 group I member 2 (Homo sapiens) (UniProt O75469); assay: Human pregnane X receptor (PXR) activation by small molecules, qHTS assay (AID 1346985); further: nearly all actives have a fitted effect of over 40% in size; further: potency means the concentration at half of the fitted maximal effect
Outline: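 DPX-2 cells (HepG2 co-transfected with a PXR response element and a CYP3A4-promoter luciferase construct) were seeded at 2,000 per well, rested 5 hr at 37C, then exposed to DMSO-dissolved compounds for 24 hr. Activation was read as luciferase luminescence.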

[15] = molecular target: Acetylcholinesterase (Homo sapiens) (UniProt P22303); assay: Acetylcholinesterase (AChE) small molecule antagonists: enzyme-based qHTS assay with human liver microsomes (AID 1347399; calls by dose curve; further: nearly all actives have a fitted effect of over 60% in size); details: Potency: qHTS inhibition
Outline: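 Recombinant human AChE (50 mU/mL in the enzyme mix) and human liver microsomes (0.25 mg/mL final) were preincubated with compound and NADPH (0.25 mg/mL final) for 30 min at 37 C. Acetylthiocholine/DTNB was then added; thiocholine was read colorimetrically after 10 min at room temperature.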

[16] = molecular target: Cytochrome P450 3A4 (Homo sapiens) (UniProt P08684); assay: Cytochrome P450 Family 3 Subfamily A Member 4 (CYP3A4) small molecule antagonists: luciferase reporter qHTS assay (AID 1671201); further: nearly all actives have a fitted effect of over 50% in size; further: potency means the concentration at half of the fitted maximal effect
Cytochrome P450 3A4 (Homo sapiens), sequence (P08684 whole entry, looked up): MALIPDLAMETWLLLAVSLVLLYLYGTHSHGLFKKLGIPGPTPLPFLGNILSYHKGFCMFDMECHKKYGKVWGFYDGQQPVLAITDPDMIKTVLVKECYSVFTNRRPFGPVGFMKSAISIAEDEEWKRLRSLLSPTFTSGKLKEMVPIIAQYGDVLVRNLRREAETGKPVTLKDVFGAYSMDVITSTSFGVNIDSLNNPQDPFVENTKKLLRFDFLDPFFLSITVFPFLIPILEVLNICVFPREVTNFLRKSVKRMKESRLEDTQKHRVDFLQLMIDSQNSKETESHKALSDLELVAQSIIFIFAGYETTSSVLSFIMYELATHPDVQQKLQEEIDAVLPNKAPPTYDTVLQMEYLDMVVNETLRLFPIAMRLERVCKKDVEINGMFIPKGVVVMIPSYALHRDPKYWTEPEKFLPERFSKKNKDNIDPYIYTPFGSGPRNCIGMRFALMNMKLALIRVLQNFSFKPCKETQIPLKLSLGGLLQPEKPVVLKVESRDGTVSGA
Outline: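 CYP3A4 activity was followed with a P450-Glo proluciferin substrate. Test compounds in DMSO were preincubated 10 min; NADPH regeneration then ran 1 h, and light output was read 20 min after detection reagent.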

[17] = Human pregnane X receptor (PXR) small molecule agonists, qHTS cell viability counter screen (AID 1346977); further: nearly all actives have a fitted effect of over 50% in size; further: potency means the concentration at half of the fitted maximal effect
Outline: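 In each well, the PXR reporter HepG2 line was checked for viability: CellTiter-Fluor reagent added 23hr post-dosing, fluorescence read after 1hr incubation at 37C.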

[18] = molecular target: Acetylcholinesterase (Homo sapiens) (UniProt P22303); assay: Acetylcholinesterase (AChE) small molecule antagonists: enzyme-based qHTS assay (AID 1347397; calls by dose curve; further: nearly all actives have a fitted effect of over 55% in size); details: Potency: AChE enzyme activity inhibition
Outline: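 Colorimetric DTNB readout of acetylthiocholine hydrolysis, 10 min at room temperature, after 30 min room-temperature exposure of 50 mU/mL recombinant human enzyme to compound; DMSO vehicle control.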

SMILES | Potency [1] | Potency [2] | Potency [3] | Potency [4] | Potency [5] | Potency [6] | Potency [7] | Potency [8] | Potency [9] | Potency [10] | Potency [11] | Potency [12] | Potency [13] | Potency [14] | Potency [15] | Potency [16] | Potency [17] | Potency [18]
CCOP(=S)(OCC)SCSP(=S)(OCC)OCC | inactive | inactive | 5.45 µM (active) | 39.9 µM (active) | 35.6 µM (active) | 35.6 µM (active) | 0.399 µM (active) | 0.796 µM (active) | 15.9 µM (active) | inactive |  |  |  |  |  |  |  | 
CC(C)(C)NCC(O)c1cc(Cl)c(N)c(Cl)c1 (centres undefined) | inactive |  | inactive | inactive |  | 15.5 µM (active) | inactive | inactive | inactive | inactive | inactive | inactive | inactive | inactive | inactive | inactive |  | 
Cc1nc(N)nc(N)n1 | inactive | inactive | inactive | inactive | inactive | inactive | inactive | inactive | inactive |  |  |  |  |  | inactive | inactive | inactive | inactive
CCN(CC)CCOC(=O)C(C)(c1ccccc1)c1ccccc1 | inactive | inactive | 13.3 µM (active) | inactive | inactive | 1.55 µM (active) | 3.89 µM (active) | 12.3 µM (active) | inactive |  | inactive | inactive | 7.94 µM (active) | 8.91 µM (active) |  |  |  | inactive
c1cc2c(c(N3CCNCC3)c1)OCCO2 | inactive | inactive | inactive | inactive |  |  | inactive | inactive |  | inactive |  |  | inactive | inactive | inactive | inactive | inactive | inactive
N#CC(CCc1ccc(Cl)cc1)(Cn1cncn1)c1ccccc1 (centres undefined) |  | 48.6 µM (active) | 19.3 µM (active) | inactive | inactive |  | 0.2 µM (active) | 2.24 µM (active) |  | 21.9 µM (active) | 43.3 µM (active) |  |  |  |  | 0.0633 µM (active) | 61.1 µM (active) | inactive
CCOC(=O)N(C)C(=O)CSP(=S)(OCC)OCC | inactive | inactive | 30.6 µM (active) |  | inactive |  | 0.126 µM (active) | 0.71 µM (active) | 3.17 µM (active) |  |  | inactive |  |  | inactive | 2.24 µM (active) | inactive | inactive
NC(=O)c1cc([N+](=O)[O-])cc([N+](=O)[O-])c1 | inactive | inactive | inactive |  | inactive | inactive | inactive | inactive | inactive | inactive | inactive | inactive | inactive | inactive | inactive | inactive |  | inactive
COc1cc(OC)nc(Sc2cccc(Cl)c2C(=O)O)n1 | inactive | inactive | inactive | inactive | inactive |  | inactive |  |  | inactive |  |  |  |  | inactive | inactive | inactive | inactive
CCCSP(=S)(OCC)Oc1ccc(Cl)cc1Cl (centres undefined) | inactive | inactive | 30.6 µM (active) | inactive | inactive |  | 2.24 µM (active) | 2 µM (active) | 11.2 µM (active) | inactive |  |  |  |  | inactive |  | inactive | inactive
Cc1cc(C)nc(Nc2ccccc2)n1 | inactive | inactive |  | inactive | inactive |  | 79.6 µM (active) |  |  | inactive |  | inactive |  |  | inactive |  | inactive | inactive
COc1cc(C[C@@H](C)N)c(OC)cc1C | inactive | inactive | inactive | inactive | inactive | 47.9 µM (active) | inactive | inactive |  | inactive | inactive | inactive |  |  |  | inactive |  | 
CCOC(=O)/C=C(C)/C=C/C[C@@H](C)CCCC(C)C | inactive | inactive |  | inactive | inactive |  | 28.3 µM (active) | 15.9 µM (active) |  |  |  |  | inactive | inactive | inactive |  | inactive | inactive
C#CCN1C(=O)COc2cc(F)c(N3C(=O)C4=C(CCCC4)C3=O)cc21 | inactive | inactive |  | inactive | inactive | 44.8 µM (active) |  | 71 µM (active) | 3.99 µM (active) |  |  | inactive |  |  | inactive | 35.6 µM (active) | inactive | inactive
CCOC(=O)C1(c2ccccc2)CCN(CCc2ccc(N)cc2)CC1 | inactive | inactive | 3.76 µM (active) | inactive | inactive |  |  |  |  | 19 µM (active) | inactive | inactive |  |  | inactive |  |  | inactive
C=C(C)[C@@H]1CC=C(C=O)CC1 | inactive | inactive |  | inactive | inactive | inactive | 63.3 µM (active) | 71 µM (active) | inactive | inactive |  |  |  |  | inactive | 35.6 µM (active) | inactive | inactive
CC1=NNC(=O)N(/N=C/c2cccnc2)C1 | inactive | inactive | inactive | inactive |  | inactive |  |  | 35.6 µM (active) |  |  |  |  |  | inactive | inactive | inactive | inactive
